Assay outcomes (PubChem BioAssay)
In the library only some 11% were active in any assay of this set; here they are far more common.
G9a inh: qHTS Assay for Inhibitors of Histone Lysine Methyltransferase G9a | Histone-lysine N-methyltransferase EHMT2 (Homo sapiens), Q96KQ7 | G9a H3K9 monomethylation, AlphaScreen, 2 h | Potency, µM (highest dose often 102 µM), hits mostly inhibitors | 8.8% of 350,000 active | AID 504332, 2011; also: nearly all actives have a fitted effect of over 75% in size
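G9a (20 nM) preincubated 15 min RT with compounds, then 500 nM biotinylated H3K9 peptide and 20 uM SAM added; 2 h RT reaction. Monomethyl-H3K9 product detected by AlphaScreen with anti-H3K9me1 antibody, streptavidin donor and anti-rabbit IgG acceptor beads.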
BAZ2B inh: qHTS Assay for Inhibitors of BAZ2B; Bromodomain adjacent to zinc finger domain protein 2B (Homo sapiens), Q9UIF8; AlphaScreen BAZ2B-H3K14Ac peptide displacement; Potency, µM (titrated, usually from 114 µM), most hits filed as inhibitors; 4.4% of 360,000 active; AID 504333, 2011; also: nearly all actives have a fitted effect of over 60% in size
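AlphaScreen displacement of biotin-H3(5-23)K14Ac peptide (50 nM final) from BAZ2B (50 nM final) in PBS pH 7.4, 0.01% Tween-20; complex preformed 30 min RT, then compounds (top 110 uM) 30 min RT, beads 20 min dark.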
HP1b binding inh: HTS for Inhibitors of HP1-beta Chromodomain Interactions with Methylated Histone Tails; Chromobox protein homolog 1 (Homo sapiens), P83916; AlphaScreen HP1-beta / biotin-H3K9me3 peptide binding; Potency, µM (doses to about 114 µM), actives largely listed as inhibitors; 0.56% of 390,000 active; AID 540317, 2011; also: nearly all actives have a fitted effect of over 70% in size
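AlphaScreen: HP1-beta (50 nM) preformed 30 min with biotin-H3(1-18)K9me3 peptide (50 nM) in PBS pH 7.4, 0.01% Tween-20. Compound added for 30 min at RT, then streptavidin donor/nickel chelate acceptor beads (10 ug/mL) for 30 min.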
L3MBTL1 inh: qHTS Assay for the Inhibitors of L3MBTL1; Lethal(3)malignant brain tumor-like protein 1 (Homo sapiens), Q9Y468; AlphaScreen L3MBTL1–H3K9me1 peptide binding; Potency, µM (top dose mostly 57.1 µM), hits mostly inhibitors; 0.66% of 230,000 active; also: nearly all actives have a fitted effect of over 60% in size
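AlphaScreen assay: L3MBTL1 (50 nM final) was preincubated 30 min at room temperature with biotinylated H3(1-15)K9me1 peptide (75 nM final), then 30 min with library compounds; streptavidin donor and nickel chelate acceptor beads (10 ug/mL final) added, 30 min dark.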
JMJD2A Tudor inh: qHTS Assay for Inhibitors of JMJD2A-Tudor Domain; 4.4% of 390,000 active; Lysine-specific demethylase 4A (Homo sapiens), O75164; Potency, µM (highest dose often 114 µM), hits mostly inhibitors; AID 504339, 2011; AlphaScreen JMJD2A-Tudor / H3K4me3 peptide binding; also: nearly all actives have a fitted effect of over 50% in size
Target sequence (O75164 whole entry, looked up, the tested form may be a part): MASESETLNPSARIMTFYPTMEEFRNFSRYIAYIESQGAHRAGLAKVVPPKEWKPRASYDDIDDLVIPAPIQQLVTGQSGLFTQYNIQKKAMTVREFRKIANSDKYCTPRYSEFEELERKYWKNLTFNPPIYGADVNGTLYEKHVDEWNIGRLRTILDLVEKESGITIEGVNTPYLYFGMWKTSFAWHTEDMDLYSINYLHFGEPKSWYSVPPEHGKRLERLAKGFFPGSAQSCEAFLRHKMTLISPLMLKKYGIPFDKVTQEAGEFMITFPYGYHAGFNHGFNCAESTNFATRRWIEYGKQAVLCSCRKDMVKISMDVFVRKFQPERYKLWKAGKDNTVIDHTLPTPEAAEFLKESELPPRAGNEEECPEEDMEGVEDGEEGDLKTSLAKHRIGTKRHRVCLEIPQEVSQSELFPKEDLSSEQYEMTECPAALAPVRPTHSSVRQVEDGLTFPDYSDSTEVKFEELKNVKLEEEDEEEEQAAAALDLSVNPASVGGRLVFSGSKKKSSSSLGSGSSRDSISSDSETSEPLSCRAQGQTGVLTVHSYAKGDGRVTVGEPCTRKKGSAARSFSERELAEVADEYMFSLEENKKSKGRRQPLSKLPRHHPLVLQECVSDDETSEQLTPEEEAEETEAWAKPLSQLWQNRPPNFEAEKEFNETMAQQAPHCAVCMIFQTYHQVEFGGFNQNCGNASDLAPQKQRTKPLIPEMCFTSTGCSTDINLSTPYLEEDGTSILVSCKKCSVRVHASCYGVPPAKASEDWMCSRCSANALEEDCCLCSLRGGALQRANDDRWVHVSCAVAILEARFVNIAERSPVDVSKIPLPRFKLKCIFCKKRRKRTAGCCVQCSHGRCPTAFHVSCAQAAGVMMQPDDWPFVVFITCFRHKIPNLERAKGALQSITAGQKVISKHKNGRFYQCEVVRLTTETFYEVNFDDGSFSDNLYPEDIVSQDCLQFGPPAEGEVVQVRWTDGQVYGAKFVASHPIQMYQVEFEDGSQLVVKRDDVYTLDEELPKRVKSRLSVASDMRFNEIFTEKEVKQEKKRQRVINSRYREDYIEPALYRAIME
Hits are given with their value; 0 = inactive; ? = inconclusive; - = not tested or not shown; [ ] = remark or other dose. Calls follow the shape of the dose curve; as a rule, active = well fitted inhibition curve with a large enough effect; inconclusive = small, poorly fitted or top-dose-only effect; inactive = no such curve, though single readings can be large or run the other way.

SMILES	G9a inh	BAZ2B inh	HP1b binding inh	L3MBTL1 inh	JMJD2A Tudor inh
Cc1ccc(NC(=O)c2nnn(CC(=O)Nc3ccc(C)c(Cl)c3)c2N)c(C)c1	0	0	0	-	0
Cc1cc(=O)oc(C)c1C(=O)NNC(=O)C1(C)CC1Br (centres undefined)	0	0	0	0	0
S=c1[nH]nc(CSCCOc2ccccc2)o1	-	0	0	0	0
N#Cc1c(Nc2ccccc2)sc(C(=O)C2CC2)c1N	79µM	0	0	0	0
CC(=O)N1CCc2cc(C(=O)CN3CCN(c4cccc(Cl)c4)CC3)ccc21	22µM	0	0	0	0
O=c1[nH][nH]c(=O)c(Cl)c1Cl	-	-	0	-	0
Cc1ccccc1CNCc1cccnc1	0	0	0	-	0
CN(C)c1cc2c3ccccc3n(C)c2cc1N	-	-	45µM	-	32µM
O=C(c1cnc(N2CCCCC2)c2ccccc12)N1CCN(c2cccc(Cl)c2)CC1	0	0	0	-	0
CC(C)N1CCc2c(sc(NC(=O)c3ccc(C(=O)c4ccccc4)cc3)c2C(N)=O)C1	-	?	0	-	56µM
COc1ccc(C2C(C(C)=O)=C(O)C(=O)N2c2nccs2)cc1OC (centres undefined)	?	0	0	0	?
O=C(CCc1ccc(O)c(O)c1)NNC(=S)Nc1ccc(Br)cc1Cl	18µM	0	0	0	0
COc1ccccc1-c1cnn2c(NC3CCCC3)cc(C)nc12	0	0	0	-	0
O=S(=O)(c1ccc(F)cc1)N(Cc1nc(-c2ccc(Cl)cc2)no1)C1CCCCC1	0	0	0	-	0
Cn1c(=O)[nH]c(=O)c2[nH]c(CN3CCN(C(=O)c4ccco4)CC3)nc21	?	0	0	0	3.16µM
COc1ccc2[nH]c(=O)c(CN(c3ccccc3)S(=O)(=O)c3ccccc3)cc2c1	0	0	0	-	0
CC1(c2ccccc2)NC(=O)N(CC(=O)Nc2ccc(N3CCOCC3)cc2N2CCOCC2)C1=O (centres undefined)	56µM	0	0	0	0
COc1ccc(/C=N/Nc2ccc(C(=O)O)cc2)cc1OC	0	0	0	0	0
CCN(CC)CCN(C(=O)CCS(=O)(=O)c1ccccc1)c1nc2cc(OC)c(OC)cc2s1	17.8µM	0	0	-	0
CC(Oc1ccccc1)C(=O)N1CCN(Cc2cc(=O)n3nc(-c4ccccc4Cl)sc3n2)CC1 (centres undefined)	0	0	0	-	0
Cn1nc(C(=O)N2CCN(c3ccccc3F)CC2)c2c1-c1ccccc1SC2	14.1µM	12.6µM	0	-	20µM
CCSc1nc(N)c2c3c(sc2n1)CN(C)CC3	45µM	0	-	0	-
Cc1ccc(C)n1-c1cccc(C(=O)O)c1	4.5µM	7.1µM	-	1.8µM	-
CCOCCn1c(SCCCc2ccccc2)nc2c1c(=O)[nH]c(=O)n2C	0	0	0	0	?
Cc1ccc(S(=O)(=O)N2CCNC(=O)C2)c(C)c1	56µM	0	0	0	0
SMILES	G9a inh	BAZ2B inh	HP1b binding inh	L3MBTL1 inh	JMJD2A Tudor inh
Cc1ccc(CNC(=O)c2nn(C)c(C)c2[N+](=O)[O-])cc1	0	0	0	0	0
NC(=O)Cc1nc(-c2ccc(F)cc2)cs1	22µM	0	0	0	0
CCOC(=O)c1c(C)oc2nc(C)nc(NCC3CCN(Cc4ccc(Cl)cc4)CC3)c12	0	0	0	-	0
CS/C(Nc1cc(Cl)ccc1Cl)=C(/C#N)C(=O)c1ccco1	14µM	56µM	0	0	?
COc1ccc2c(c1)CC(C(=O)N1CCC(C(N)=O)CC1)CO2 (centres undefined)	0	0	0	-	0
COc1ccc(CNC(=O)CCc2c(C)nn(-c3ccc(N4CCOCC4)nn3)c2C)c(OC)c1	0	0	0	-	0
COc1ccc(CCNC(=O)/C=C/c2ccco2)cc1	-	?	?	0	32µM
O=c1c2ccccc2nc(-c2ccc([N+](=O)[O-])cc2)n1O	0	?	0	0	?
CC(=O)c1sc(NC(=O)CCCOc2ccc(Cl)cc2)nc1C	?	79µM	0	0	0
CCN(CC)S(=O)(=O)c1ccc(N2CCOCC2)c(NC(=O)c2ccc(N3CCCC3=O)cc2)c1	50.1µM	0	0	0	0
C=CCn1c(SCC(=O)c2cccs2)nnc1-c1cccc(OC)c1	?	0	0	-	89.1µM
